Results reported in article PMC4336329 (PLoS ONE, 2015).
The campaign covered roughly 310,000 compounds. About 14,000 (4.5%) showed an effect of 50% or more. The effect is printed as a negative number. The sample holds strong results, similar compounds and a random draw of the others, so the mix is not that of the screen.

Target: human ether-à-go-go-related gene (hERG) potassium channel (human, UniProt Q12809)
Assay: primary screen, population patch clamp on CHO cells stably expressing hERG; higher = less effect of the substance
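Further: peak tail current of the secondary pulse compared with the same well before compound.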

human ether-à-go-go-related gene (hERG) potassium channel, sequence (Q12809 whole entry, looked up): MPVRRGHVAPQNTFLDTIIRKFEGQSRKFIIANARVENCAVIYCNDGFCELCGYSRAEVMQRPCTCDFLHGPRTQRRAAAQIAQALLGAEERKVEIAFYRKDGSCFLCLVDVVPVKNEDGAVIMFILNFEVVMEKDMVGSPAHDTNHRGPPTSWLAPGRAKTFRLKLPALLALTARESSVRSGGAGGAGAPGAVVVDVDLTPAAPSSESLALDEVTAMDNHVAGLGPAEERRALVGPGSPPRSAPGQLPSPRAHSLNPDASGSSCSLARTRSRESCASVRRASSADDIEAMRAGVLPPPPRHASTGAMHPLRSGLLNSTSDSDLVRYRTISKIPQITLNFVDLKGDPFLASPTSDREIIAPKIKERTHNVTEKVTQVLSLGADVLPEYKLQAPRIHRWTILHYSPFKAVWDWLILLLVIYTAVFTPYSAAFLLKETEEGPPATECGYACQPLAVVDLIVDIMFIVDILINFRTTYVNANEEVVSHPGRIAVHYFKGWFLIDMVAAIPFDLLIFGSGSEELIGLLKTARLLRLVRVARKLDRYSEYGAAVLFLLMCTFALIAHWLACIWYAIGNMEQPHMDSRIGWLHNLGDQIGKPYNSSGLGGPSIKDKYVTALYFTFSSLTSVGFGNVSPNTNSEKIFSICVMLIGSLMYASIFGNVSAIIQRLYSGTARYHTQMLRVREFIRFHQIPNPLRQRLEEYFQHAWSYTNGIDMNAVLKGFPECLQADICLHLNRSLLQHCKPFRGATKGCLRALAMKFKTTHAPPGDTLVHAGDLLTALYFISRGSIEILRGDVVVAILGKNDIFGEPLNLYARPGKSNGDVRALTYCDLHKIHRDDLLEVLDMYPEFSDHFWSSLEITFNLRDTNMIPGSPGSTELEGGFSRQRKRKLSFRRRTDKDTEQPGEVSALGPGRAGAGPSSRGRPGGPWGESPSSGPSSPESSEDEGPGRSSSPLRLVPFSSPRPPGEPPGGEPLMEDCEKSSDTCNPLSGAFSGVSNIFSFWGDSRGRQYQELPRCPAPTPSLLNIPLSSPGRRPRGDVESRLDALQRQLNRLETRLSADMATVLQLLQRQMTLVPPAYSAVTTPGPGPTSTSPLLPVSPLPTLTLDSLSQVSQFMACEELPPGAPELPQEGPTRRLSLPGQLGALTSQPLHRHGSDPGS

Compared with CN(C1CCCCC1)S(=O)(=O)c1ccc(S(=O)(=O)N2CCN(C(=O)c3ccccc3F)CC2)cc1, CSc1ccccc1C(=O)N1CCN(c2ccc(F)cc2)CC1 is lower in “hERG current change (%, negative = inhibition) at 10uM” value: -12.2% for the first, -17.5% for the second.

First: CCOC(=O)N1CCC(N2CC34C=CC(O3)C(C(=O)Nc3ccc(OCC)cc3)C4C2=O)CC1 (stereo not drawn)
Second: CCOc1ccc(CN2CCNC(=O)C2CC(=O)O)cc1 (stereo not drawn)
The “hERG current change (%, negative = inhibition) at 10uM” value of the first is lower: -18.7% for the first, 11.1% for the second.

First: CC(OC(=O)CNC(=O)COc1ccccc1)C(=O)N(C)Cc1ccccc1 (stereo not drawn)
Second: O=C(COc1ccccc1C(=O)Nc1ccccc1)NCCc1ccccc1
The “hERG current change (%, negative = inhibition) at 10uM” value of the first is lower: 5.07% for the first, 34.4% for the second.

Compared with COC(=O)c1ccccc1NC(=O)C1CCN(S(C)(=O)=O)CC1, Cc1ccc(C2(C)NC(=O)N(CC(=O)Nc3ccccc3C(=O)N3CCCCC3)C2=O)cc1 (stereo not drawn) is higher in “hERG current change (%, negative = inhibition) at 10uM” value: 1.04% for the first, 6.74% for the second.

Going from O=C(COC(=O)/C=C/c1ccc(S(=O)(=O)N2CCOCC2)cc1)NC1CCCCCCC1 to Cc1ccc(S(=O)(=O)N2CCOCC2)cc1NC(=O)COC(=O)CCn1c(C)csc1=O, the “hERG current change (%, negative = inhibition) at 10uM” value falls from 32.2% to 2.85%.

Going from CCO.N#CC1=C(N)Oc2c(oc(CO)cc2=O)C1c1ccccc1[N+](=O)[O-] (stereo not drawn) to CCc1ccc(NC(=O)CSC2=C(C#N)C(c3ccco3)C3=C(CCCC3=O)N2)cc1 (stereo not drawn), the “hERG current change (%, negative = inhibition) at 10uM” value falls from -1.44% to -1.71%.

Going from CC(=O)c1ccc(-c2ccc(C(=O)N3CCN(c4ccc(F)cc4)CC3)o2)cc1 to O=C(c1ccccc1)c1ccc(C(=O)N2CCN(c3ccc(F)cc3)CC2)o1, the “hERG current change (%, negative = inhibition) at 10uM” value falls from -16.7% to -78.4%.

Compared with O=C(c1ccc(CN2CCc3ccccc3C2)cc1)N1CCN(c2ccc(F)cc2)CC1, O=C(c1ccc(CN2CCc3ccccc3C2)cc1)N1CCN(c2ccccc2)CC1 is higher in “hERG current change (%, negative = inhibition) at 10uM” value: -68.6% for the first, -46.3% for the second.

Going from O=C(c1ccccc1C(=O)N1CCN(c2ccc(F)cc2)CC1)N1CCN(c2ccc(F)cc2)CC1 to O=C(c1ccccc1C(=O)N1CCN(c2ccccc2)CC1)N1CCN(c2ccccc2)CC1, the “hERG current change (%, negative = inhibition) at 10uM” value rises from -73.8% to -29.7%.

First: O=C(c1ccc(CN2CCc3ccccc3C2)cc1)N1CCCCC1
Second: CC(=O)N1CCN(C(=O)c2cccc(S(=O)(=O)NCc3ccccc3)c2)CC1
The “hERG current change (%, negative = inhibition) at 10uM” value of the first is lower: -9.72% for the first, 5.5% for the second.

First: O=C(c1cccc(S(=O)(=O)NCc2ccccc2)c1)N1CCN(c2cccc(C(F)(F)F)c2)CC1
Second: O=C(c1cccc(S(=O)(=O)NCc2ccccc2)c1)N1CCN(c2ccc(F)cc2)CC1
The “hERG current change (%, negative = inhibition) at 10uM” value of the first is higher: -4.17% for the first, -58.1% for the second.

Compared with O=C(c1ccc(Br)o1)N1CCN(c2ccc(F)cc2)CC1, O=C(c1ccco1)N1CCN(c2nc(-c3ccc(F)cc3)cs2)CC1 is higher in “hERG current change (%, negative = inhibition) at 10uM” value: -45.6% for the first, -34.9% for the second.

Going from COc1ccc(-c2nnc(SCC(=O)Nc3cc(C)on3)o2)cc1 to COc1ccc(-c2nc(CNS(=O)(=O)c3ccc(OC)c(OC)c3)cs2)cc1, the “hERG current change (%, negative = inhibition) at 10uM” value falls from 14.4% to -1.76%.

Compared with O=C1C(c2ccc(F)cc2)N(C2CCCCC2)C(=O)CN1C1CCCC1 (stereo not drawn), CC1CCC(NS(=O)(=O)c2ccc(N3CCCC3=O)cc2)CC1 (stereo not drawn) is higher in “hERG current change (%, negative = inhibition) at 10uM” value: -34.1% for the first, 1.51% for the second.

Going from O=C(CSc1ccc2nnc(-c3ccncc3)n2n1)Nc1ccc2c(c1)OCCO2 to Cc1ccc(NC(=O)CSc2ccc3nnc(-c4ccccn4)n3n2)cc1, the “hERG current change (%, negative = inhibition) at 10uM” value falls from 10.9% to -44.2%.

Compared with Cc1ccc(-c2cc(C(=O)O)c3cc(Br)ccc3n2)s1, Cc1ccc(-c2cc(C(=O)NCCCN3CCOCC3)c3ccccc3n2)cc1C is lower in “hERG current change (%, negative = inhibition) at 10uM” value: 16.7% for the first, 0.698% for the second.

Compared with COCc1c(C(=O)OCC(=O)NCCc2ccc(S(N)(=O)=O)cc2)oc2ccccc12, CN(C)S(=O)(=O)c1cccc(NC(=O)COc2ccc3ccccc3c2)c1 is lower in “hERG current change (%, negative = inhibition) at 10uM” value: -0.489% for the first, -7.08% for the second.

Compared with CCN(CC)C(=O)CC(c1ccc(N(C)C)cc1)c1c(O)cc(OC)cc1OC (stereo not drawn), CC(=O)Oc1ccc(-c2cccc(C(=O)N(C)c3ccc(O)cc3)c2)cc1 is lower in “hERG current change (%, negative = inhibition) at 10uM” value: 18.7% for the first, -17.8% for the second.

Compared with CCCCN(CCCC)c1cc(C)nc(-c2ccccc2O)n1, Cc1ccccc1-c1nnc(SCC(=O)NCc2ccc3c(c2)OCO3)n1C is lower in “hERG current change (%, negative = inhibition) at 10uM” value: 16.8% for the first, -8.1% for the second.

Compared with Cc1cccc(OCC(=O)Nc2ccc(S(=O)(=O)Nc3onc(C)c3C)cc2)c1C, CC(=O)Nc1sc(C)c(C)c1C(=O)OCC(=O)Nc1ccccc1 is lower in “hERG current change (%, negative = inhibition) at 10uM” value: 13.3% for the first, 5.91% for the second.

First: Cc1ccc(N(CC(=O)NC2CCCCC2)C(=O)c2ccc(C)s2)cc1
Second: O=C(CSc1ncc(C(=O)O)n1-c1ccc(F)cc1)NCc1ccc2c(c1)OCO2
The “hERG current change (%, negative = inhibition) at 10uM” value of the first is lower: -11.2% for the first, 35.8% for the second.

Compared with CCOC(=O)c1c(NC(NC(=O)C(C)C)C(Cl)(Cl)Cl)sc2c1CCC2 (stereo not drawn), O=C(COc1cccc(Cl)c1)Nc1ccc2c(c1)CCC2 is lower in “hERG current change (%, negative = inhibition) at 10uM” value: 11% for the first, -3.73% for the second.

Going from O=C(CSc1nc(-c2ccc(F)cc2)cs1)N1CCN(C(=O)c2ccco2)CC1 to O=C(CSc1nc(-c2ccccc2)cs1)N1CCN(C(=O)c2ccco2)CC1, the “hERG current change (%, negative = inhibition) at 10uM” value falls from -57% to -60.6%.

First: CC1CN(C(=O)CSc2nc(-c3ccccc3)cs2)CC(C)O1 (stereo not drawn)
Second: O=C(CSc1nc(-c2ccc(F)cc2)cs1)N1CCOCC1
The “hERG current change (%, negative = inhibition) at 10uM” value of the first is higher: 3.57% for the first, -25.4% for the second.

First: O=C(CSc1nncs1)N1CCN(C(=O)c2ccco2)CC1
Second: CCn1c(SCC(=O)NCc2ccc3c(c2)OCO3)nnc1-c1ccco1
The “hERG current change (%, negative = inhibition) at 10uM” value of the first is higher: 5.31% for the first, -5.03% for the second.

Compared with O=[N+]([O-])c1ccc(N=Nc2c(Cl)cc(O)cc2Cl)cc1, COc1ccc(N=C2SCC(c3ccc([N+](=O)[O-])cc3)=NN2CCO)cc1 is lower in “hERG current change (%, negative = inhibition) at 10uM” value: 18.2% for the first, -53.1% for the second.

Compared with O=C(O)c1ccc(/C=N/N2CCN(C3c4ccccc4-c4ccccc43)CC2)cc1, Cc1ccc(CNC(=O)c2ccc(N3CCc4ccccc43)c([N+](=O)[O-])c2)cc1 is lower in “hERG current change (%, negative = inhibition) at 10uM” value: 12.1% for the first, 3.31% for the second.

First: C=CCn1c(SCC(=O)NCc2ccc3c(c2)OCO3)nnc1-c1cccnc1
Second: O=C(CSc1nnc(-c2cccnc2)n1-c1ccccc1)NCc1ccc2c(c1)OCO2
The “hERG current change (%, negative = inhibition) at 10uM” value of the first is higher: -0.64% for the first, -69% for the second.

Compared with O=C(CSc1nnc(-c2ccco2)n1-c1ccccc1)NCc1ccc2c(c1)OCO2, O=C(CSc1nc2ccccc2c(=O)n1-c1ccccc1)NCc1ccc2c(c1)OCO2 is higher in “hERG current change (%, negative = inhibition) at 10uM” value: -73.4% for the first, 3.23% for the second.

First: O=C(CSc1nnc(-c2cccnc2)n1-c1ccccc1)Nc1ccc2c(c1)OCO2
Second: O=C(CSc1nnc(-c2cccnc2)n1-c1ccc(F)cc1)NCc1ccc2c(c1)OCO2
The “hERG current change (%, negative = inhibition) at 10uM” value of the first is higher: -6.74% for the first, -72.5% for the second.

Going from CN(C)c1ccc(C(=S)Nc2ccccc2)cc1 to S=C(Cc1ccc(-c2ccccc2)cc1)N1CCOCC1, the “hERG current change (%, negative = inhibition) at 10uM” value falls from 12.5% to -11.9%.

First: COC(=O)c1cc(NC(=O)c2nccnc2C(=O)O)cc(C(=O)OC)c1
Second: COc1ccc(Cl)cc1S(=O)(=O)N(C)CC(=O)NCc1ccccn1
The “hERG current change (%, negative = inhibition) at 10uM” value of the first is lower: 13.8% for the first, 17.8% for the second.

Going from Cc1ccc2nc3c(cc(C(=O)NCCc4ccccc4)c(=N)n3CCN3CCOCC3)c(=O)n2c1 to Cc1ccc2nc3c(cc(C(=O)NCCc4ccccc4)c(=N)n3CCCN3CCOCC3)c(=O)n2c1, the “hERG current change (%, negative = inhibition) at 10uM” value falls from -76.7% to -80.6%.

Compared with Cc1ccc2nc3c(cc(C(=O)NCCN4CCOCC4)c(=N)n3CCCN3CCOCC3)c(=O)n2c1, Cc1oc(-c2ccccc2F)nc1CS(=O)(=O)CC(=O)NCc1ccco1 is lower in “hERG current change (%, negative = inhibition) at 10uM” value: -7.16% for the first, -27.3% for the second.

First: O=C(NCc1ccco1)c1cccc(F)c1
Second: O=C(CSc1ccc2nnc(-c3ccccn3)n2n1)Nc1ccc(F)cc1F
The “hERG current change (%, negative = inhibition) at 10uM” value of the first is higher: 6.59% for the first, -30.4% for the second.

First: CC1CN(c2nnnn2-c2ccccc2)CC(C)O1 (stereo not drawn)
Second: Cc1ccc(CSc2nnc(-c3ccccn3)n2C)cc1
The “hERG current change (%, negative = inhibition) at 10uM” value of the first is lower: -23.1% for the first, -3.39% for the second.

Compared with COc1ccc(N=C2SCC(c3ccc(C)cc3)=NN2CCO)cc1, O=[N+]([O-])c1ccc(C2=NN(CCO)C(=Nc3ccc(OC(F)(F)F)cc3)SC2)cc1 is lower in “hERG current change (%, negative = inhibition) at 10uM” value: -9.63% for the first, -13.5% for the second.

Going from COCCN=c1scc(-c2ccccc2)n1/N=C/c1c[nH]c2ccccc12 to COCCN=c1scc(-c2cccs2)n1/N=C/c1ccc(O)c(O)c1O, the “hERG current change (%, negative = inhibition) at 10uM” value falls from 18.7% to 6.24%.

First: COCCN=c1scc(C)n1/N=C/C1CC2C=CC1C2 (stereo not drawn)
Second: C=CCn1c(O)c(C=Nc2ccc(N(CC)CC)cc2)c(=O)[nH]c1=O
The “hERG current change (%, negative = inhibition) at 10uM” value of the first is lower: -55% for the first, -7.13% for the second.

First: Nn1c(SCc2ccc(Br)cc2)nnc1-c1ccccn1
Second: Cn1c(SCc2ccc(Br)cc2)nnc1-c1ccccn1
The “hERG current change (%, negative = inhibition) at 10uM” value of the first is higher: 17.5% for the first, -19.4% for the second.

First: Fc1ccc(CSc2ccc3nnc(-c4ccccn4)n3n2)cc1
Second: Brc1ccc(CSc2ccc3nnc(-c4ccccn4)n3n2)cc1
The “hERG current change (%, negative = inhibition) at 10uM” value of the first is lower: -87.6% for the first, -67.1% for the second.

First: O=C(CSc1ccc2nnc(-c3ccccn3)n2n1)Nc1ccc(F)cc1
Second: O=C(CSc1ccc2nnc(-c3ccccn3)n2n1)Nc1ccccc1
The “hERG current change (%, negative = inhibition) at 10uM” value of the first is lower: -48.2% for the first, -23.4% for the second.

First: O=C(CSc1ccc2nnc(-c3ccccn3)n2n1)Nc1ccccc1F
Second: c1ccc(CSc2ccc3nnc(-c4ccccn4)n3n2)cc1
The “hERG current change (%, negative = inhibition) at 10uM” value of the first is higher: -14.7% for the first, -69.5% for the second.

In the case of Cc1ccc(CSc2ccc3nnc(-c4ccccn4)n3n2)cc1, the “hERG current change (%, negative = inhibition) at 10uM” value is reported as -71.8%.
